Sensor-assay potency score (higher = more potent) data for 39 sequences are collected here from the OligoGym collection.
Also: reference of the scale not given here.

In one assay the target is RPL19. Kind of assay: pooled miR-30 sensor sort-seq; sequence = guide strand. The settings on record: shRNA.
The sequence ATTGGGGTCTAACCAGACCTTC gave a sensor-assay potency score (higher = more potent) of -1.59. Take ATTGGCTGTACCCTTCCGCTTA: the sensor-assay potency score (higher = more potent) is -0.619. Same read-out and setting: the result for TTTTTGAACACATTCCCCTTCA reads -0.0211. Still for that read-out and setting: under TTGCGTGCTTCCTTGGTCTTAG stands -0.319.

The next assay has as its target RPL27. Described as above. The note with it: shRNA.
ATATCCACAGAGTACCTTGTGG came in with a sensor-assay potency score (higher = more potent) of -0.336. Still for that read-out and setting: the result for TTCACGATGACAGCTTTGCGTC reads -0.995. The same measure, in the same setting: the result for TTGTTCTTGCCTGTCTTGTATC reads -1.8. The same measure, in the same setting: under AGGATCTCTGAAGACATCCTTA stands -1.41; under TTATCTTTGATCTCTTGGCGAT, -0.525. TTTAAGAGCAGGATCTCTGAAG registered a sensor-assay potency score (higher = more potent) of -0.365. Sequence TTTATCTTTGATCTCTTGGCGA showed a sensor-assay potency score (higher = more potent) of -0.218. Still for that read-out and setting: the result for TATCTTTGATCTCTTGGCGATC reads -1.37. Still for that read-out and setting: under ATTGACGACAGTTTTGTCCAAG stands -1.31; under TTCTTCACGATGACAGCTTTGC, -0.801; under TCTCTCTTCAAACTTGACCTTG, -0.698. TACACTTTCACAAAAGATTTTA returned a sensor-assay potency score (higher = more potent) of -0.949.

The target of another assay is RPS27. The assay is described as above. The settings on record: shRNA.
TTCACATCCATGAAGTAGGAAT gave a sensor-assay potency score (higher = more potent) of -1.13. Turning to TTCTTCTTGTGTTTCCTCTTCT, the sensor-assay potency score (higher = more potent) came to 0.637.

TGAAGGAACATCCTTCTGTAAG registered a sensor-assay potency score (higher = more potent) of -1.76. Still for that read-out and setting: the result for TCCTCTTCTCCTCTTCTGGAGA reads -1.67; that for TGGTGATTTTATAGCATCCTGG, -1.63. The same measure, in the same setting: under TTTCACATCCATGAAGTAGGAA stands 0.096. On the same count and under the same terms, the result for TAAGCCTTGCTTTTCCTCCTGT reads 0.376. For the sequence TGATTTTATAGCATCCTGGGCA, the sensor-assay potency score (higher = more potent) is -0.287. On to TTGCTTTTCCTCCTGTAGGCTG, for which the sensor-assay potency score (higher = more potent) is -0.847.

As to TTGTGCATGGCTAAAGACCGTG, the sensor-assay potency score (higher = more potent) is -0.673. As for TTTTATAGCATCCTGGGCATTT, the sensor-assay potency score (higher = more potent) is -0.741. On the same count and under the same terms, under TTCCTCTTCTCCTCTTCTGGAG stands -0.516.

For another assay, the target named is RPS28. The description is as above. The settings on record: shRNA.
Sequence TGTCCCTGAGAACCGGTCCTGC returned a sensor-assay potency score (higher = more potent) of -1.38. On the same count and under the same terms, the result for TTTACATTGCGGATGATGGATC reads -1.07; that for TCGCTCTGACTCCAAAAGGGTG, -1.7. On the same count and under the same terms, under TGCACTGTCCCTGAGAACCGGT stands -1.07; under TTGCGGATGATGGATCGGCTCG, -1.36. The same measure, in the same setting: under TTGGTGACCCTGGCCAGCTTGA stands -1.2. For AATTCCACGCGCACCTGCGTGC, the sensor-assay potency score (higher = more potent) is -0.771. In the case of TCGGCTCGTGTCGTCCATGAAT, the sensor-assay potency score (higher = more potent) is -1.75.

Turning to TGATGGATCGGCTCGTGTCGTC, the sensor-assay potency score (higher = more potent) was -1.07. On the same count and under the same terms, the result for TGGATCGGCTCGTGTCGTCCAT reads -1.14; that for TTTTACATTGCGGATGATGGAT, -0.481.
